Reference: PubChem BioAssay (NCI)
This is part of a sample that, as a whole, favours compounds with a hit. Of some 83,000 tested, about 20% had one in any assay.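 Growth was measured after 48 h exposure to one concentration of compound in 96-well plates. Values under 10 count as active.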 Values without a mark were called inactive. The source made the active and inactive calls.

Columns and labels:
Experiment in all cases: NCI-60 one-dose screen, 48 h (100 = growth as untreated, 0 = no growth, -100 = all killed)
SK-MEL-2 melanoma = conditions: 10 µM unless noted
EKVX NSCLC = conditions: 10 µM
SN12C renal = conditions: 10 µM unless noted
UO-31 renal = conditions: 10 µM unless noted
TK-10 renal = conditions: 10 µM unless noted
ACHN renal = conditions: 10 µM unless noted
CAKI-1 renal = conditions: 10 µM unless noted
A498 renal = conditions: 10 µM unless noted
CCRF-CEM leukemia = conditions: 10 µM
MOLT-4 leukemia = conditions: 10 µM unless noted

| Structure (SMILES) | growth (SK-MEL-2 melanoma) | growth (EKVX NSCLC) | growth (SN12C renal) | growth (UO-31 renal) | growth (TK-10 renal) | growth (ACHN renal) | growth (CAKI-1 renal) | growth (A498 renal) | growth (CCRF-CEM leukemia) | growth (MOLT-4 leukemia) |
| --- | --- | --- | --- | --- | --- | --- | --- | --- | --- | --- |
| CC1(C)NCCC[C@]2(C)[C@H]3CC=C4[C@@H]5C[C@](C)(COC(=O)c6ccccc6C(=O)O)CC[C@]5(C)CC[C@@]4(C)[C@]3(C)CC[C@@H]12 | 83.5% | 86.7% | 65.5% | 87.4% | 36% | 43.3% | 86% | 107% | 35.8% | 20.5% |
| Nc1ccc(S(=O)(=O)c2ccc(NO)cc2)cc1 | 93.2% | 90.5% | 121% | 84.2% | 131% | 114% | 102% | 114% | 91.8% | 95.9% |
| COCn1c(C(=O)OC)cc2oc(/C=C3/SC(=S)N(N)C3=O)cc21 | 96.9% | 91.8% | 121% | 95.7% | 101% | 110% | 87.3% | 54% | 98.1% | 68.6% |
| Cc1ncc(C(=O)Nc2ccc(CN3CCN(C)CC3)c(C(F)(F)F)c2)cc1C#Cc1c(N)ncc2ccccc12 | -76.9% (active) | -89.5% (active) | -99.1% (active) | -99.1% (active) | -99.4% (active) | -100% (active) | 2.22% (active) | -98% (active) | -48.3% (active) | -67.6% (active) |
| COc1cccc2c1n([O-])c1cccc(OC)c1[n+]2=O | 71.5% | 45.6% | 83.3% | 60.6% | 59.8% | 72.3% | 304% | 106% | 9.03% (active) | 26.3% |
| O=C1C(=O)c2ccccc2C(O)=C1CCCc1ccc(C2CCCC2)cc1 | 33.2% | 27% | 49.5% | 45.8% | 36.7% | 30.8% | 67.8% | 24.2% | 24.4% | 14.1% |
| Nc1ccc(S(=O)(=O)Nc2cc(F)cc(F)c2)cc1 | 94.5% | 80.4% | 105% | 85.4% | 112% | 98.7% | 100% | 95% | 93.4% | 72.7% |
| COc1cc2c(c(OC)c1OC)C(=O)CC(c1cccc(C(=O)Nc3cccc(Br)c3)c1)O2 (stereo not given) | 73.8% | 85.1% | 71.7% | 51.3% | 109% | 89.1% | 85.3% | 76% | 45% | 48.8% |
| CC(C)OC(=O)Nn1cnc2ccccc21 | 106% | 106% | 113% | 93.1% | 87.6% | 114% | 92.2% | 119% | 81% | 75.2% |
| CSC1=Nc2c(c(C)c(-c3ccccc3)n2CCCCl)C2=NC(=O)CN12 | 75.4% | 54.2% | 86.3% | 57.2% | 105% | 88.3% | 57.7% | 46.9% | 51.9% | 50.6% |
| COc1cc(N2C(=O)C=CC2=O)ccc1N1C(=O)C=CC1=O | 113% | 94.2% | 105% | 87.1% | 86.4% | 96.6% | 93.7% | 74.9% | 18.9% | 100% |
| Nc1nc2c(c3cnccc13)C(c1cccc(Br)c1)Cc1cnccc1-2 (stereo not given) | 27.2% | 27.6% | 27.5% | 21.4% | 28.5% | 16.7% | 25.6% | -10.6% (active) | 6.84% (active) | 11.6% |
| COC(=O)C(C)[C@H]1CC[C@@H]2[C@]1(C)CC=C1[C@]23C=C[C@]2(C[C@@H](OC(C)=O)CC[C@]12C)C(C(=O)OC)C3C(=O)OC (stereo not given in full) | 100% | 86.1% | 100% | 86.7% | 109% | 112% | 94.7% | 106% | 74.4% | 46.7% |
| COc1cc(NC(C)CCCN)c2nc(C)ccc2c1OC (stereo not given) | 99.6% | 97.1% | 99% | 95.7% | 110% | 105% | 106% | 92.7% | 24.8% | 6.98% (active) |
| COc1cc(-c2c3c(cn2CCN2CCCCC2)-c2oncc2CC3)cc(OC)c1OC | 106% | 102% | 101% | 80.2% | 100% | 89.7% | 87% | 90.9% | 103% | 100% |
| Cc1nc2c(nnn2-c2ccccc2)c2nc(-c3ccc(Cl)cc3)oc(=O)c12 | 107% | 110% | 104% | 83% | 108% | 107% | 94.7% | 105% | 103% | 113% |
| Cc1ccc(C(=O)Nc2ccc(CN3CCN(C)CC3)c(C(F)(F)F)c2)cc1C#Cc1cncc2ncccc12 | -78.7% (active) | -71.8% (active) | -98.2% (active) | -96.3% (active) | -98.8% (active) | -98.9% (active) | 1.96% (active) | -95.5% (active) | -56.2% (active) | -58.9% (active) |
| CC(=O)Nc1nc(C)c(C(=O)N/N=C/c2cccs2)s1 | 19.3% | 107% | 92.6% | 79.8% | 144% | 95.9% | 111% | 92.4% | 84.6% | 84.1% |
| Oc1ccccc1/C=N/N=C/c1c(O)ccc2ccccc12 | 92.4% | 72.1% | 85.1% | 42.9% | 101% | 80% | 91.6% | 123% | 7.8% (active) | 57.7% |
| Brc1ccc(-c2nc3ccccc3s2)cc1 | 105% | 75.4% | 95% | 59.5% | 142% | 92% | 73.4% | 77.2% | 95.5% | 88.1% |
| COC(=O)c1ccc2[nH]c(O)c(C(=Nc3ccc(N(C)C(=O)CN4CCN(C)CC4)cc3)c3cccc(OC)c3)c2c1 | -0.0955% (active) | 38.7% | 9.77% (active) | 20.2% | 0.964% (active) | 6.22% (active) | 2.55% (active) | -14.9% (active) | 7.19% (active) | -7.42% (active) |
| Nc1cc(N)c2nc(-c3ccccc3)c(NCCc3ccc(Cl)c(Cl)c3)nc2c1 | -62.7% (active) | -100% (active) | -96.6% (active) | -93% (active) | -92.5% (active) | -100% (active) | -92.4% (active) | -34.4% (active) | -66.1% (active) | -16.4% (active) |
| COc1ccc(Cn2cc3c(c2-c2ccc(OC)cc2)CCc2cnoc2-3)cc1 | 31% | 49.4% | 26.5% | 25.7% | 69.1% | 30.7% | 14.8% | 3.78% (active) | 9.28% (active) | 23.7% |
| COc1cccc(Cn2cc3c(c2)-c2oncc2CC3)c1 | 35.5% | 27.2% | 34.5% | 38.8% | 69.4% | 42.7% | 13.9% | 36.4% | 15.2% | 26.6% |
| CCOC(=O)CSSCC(=O)OCC | 111% | 105% | 103% | 100% | 103% | 103% | 97.5% | 118% | 95.9% | 90.3% |
| CCN(CC)c1ccc2nc3ccc(N=Nc4ccc(O)cc4)cc3[n+](-c3ccccc3)c2c1 | 76.8% | 77.6% | 75.5% | 48.5% | 66.6% | 60.2% | 90.5% | 75% | 12.8% | 18.1% |
| CCCC(C)c1cc(Cc2cc(Cl)cc(Cl)c2O)c(O)c(Cc2cc(Cl)cc(Cl)c2O)c1 (stereo not given) | 1.41% (active) | 6.21% (active) | 5.5% (active) | 6.1% (active) | 17.4% | 0.12% (active) | 15.6% | -29.8% (active) | 6.76% (active) | -8.73% (active) |
| CCOC(=O)c1c(C)oc2ncnc(Nc3ccc(NC(=O)Nc4cccc(Cl)c4)cc3)c12 | 72.7% | 72.3% | 74% | 50.4% | 79.2% | 57.5% | 90.8% | 63% | 31.5% | 49.3% |
